# Test results taken from the supplement of paper PMC13380429.
# What was measured:
# [1] = test system: Vero E6 infected with SARS-CoV-2; assay: morphology score (similarity to uninfected cells); higher = more like uninfected cells; settings: 24 h
# [2] = test system: Vero E6 infected with SARS-CoV-2; assay: SARS-CoV-2 infection rate relative to infected DMSO; higher = more infection, active = 60 or less; settings: 24 h
compound,measurement,setting,value
COCCOc1cnc2ccn([C@H](C)c3nnc4c(F)cc(-c5cnn(C)c5)cn34)c(=O)c2c1 (10 µM),morphology score,[1],0.0816
same,SARS-CoV-2 infection rate,[2],105% (inactive)
CC(=O)O[C@@]12CO[C@@H]1C[C@H](O)[C@@]1(C)C(=O)[C@H](O)C3=C(C)[C@@H](O)C[C@@](O)([C@@H](OC(=O)c4ccccc4)[C@H]21)C3(C)C [10-deacetylbaccatin] (10 µM),morphology score,[1],0.18
same,SARS-CoV-2 infection rate,[2],109% (inactive)
Cc1nn(C)c2c1C(c1cccc(Cl)c1)=NCCN2 [zometapine] (10 µM),morphology score,[1],0.136
same,SARS-CoV-2 infection rate,[2],104% (inactive)
Cc1cc2ncc(C(=O)NCC(C)(C)NCC(=O)N3CCC[C@H]3C#N)cn2n1 [anagliptin] (10 µM),morphology score,[1],-0.112
same,SARS-CoV-2 infection rate,[2],110% (inactive)
CN1C(=O)COc2c(C(=O)NC3CN4CCC3CC4)cc(Cl)cc21 (stereo not drawn) [azasetron] (10 µM),morphology score,[1],0.143
same,SARS-CoV-2 infection rate,[2],98% (inactive)
CNC(=O)Oc1cccc2ccccc12 [carbaril] (10 µM),morphology score,[1],0.025
same,SARS-CoV-2 infection rate,[2],101% (inactive)
C[C@@H]1Cc2c([nH]c3ccccc23)[C@@H](c2c(F)cc(/C=C/C(=O)O)cc2F)N1CC(C)(C)F (10 µM),morphology score,[1],-0.0686
same,SARS-CoV-2 infection rate,[2],105% (inactive)
CN1CCN(c2ccc(-c3cccc(CN4CCOCC4)c3)cc2NC(=O)c2c[nH]c(=O)cc2C(F)(F)F)CC1 (10 µM),morphology score,[1],0.0309
same,SARS-CoV-2 infection rate,[2],115% (inactive)
C=C1/C(=C\C=C2/CCC[C@]3(C)[C@@H]([C@H](C)/C=C/C=C/C(O)(CC)CC)CC[C@@H]23)C[C@@H](O)C[C@@H]1O [seocalcitol] (10 µM),morphology score,[1],-0.0779
same,SARS-CoV-2 infection rate,[2],110% (inactive)
O=C(/C=C/N1C[C@H]2C[C@@H]1CN2c1ccccn1)c1ccccc1O (10 µM),morphology score,[1],-0.0425
same,SARS-CoV-2 infection rate,[2],116% (inactive)
COCCCOc1ccnc(C[S+]([O-])c2nc3ccccc3[nH]2)c1C (stereo not drawn) [rabeprazole] (10 µM),morphology score,[1],0.00912
same,SARS-CoV-2 infection rate,[2],106% (inactive)
Nc1nc(=O)c(Br)c(-c2ccccc2)[nH]1 [bropirimine] (10 µM),morphology score,[1],0.109
same,SARS-CoV-2 infection rate,[2],99.5% (inactive)
CCC1=C(C)CN(C(=O)NCCc2ccc(S(=O)(=O)NC(=O)N[C@H]3CC[C@H](C)CC3)cc2)C1=O [glimepiride] (10 µM),morphology score,[1],0.152
same,SARS-CoV-2 infection rate,[2],99% (inactive)
O=c1cc(-c2cccc3c2Sc2ccccc2S3)oc(N2CCOCC2)c1 (10 µM),morphology score,[1],0.284
same,SARS-CoV-2 infection rate,[2],83% (inactive)
